# From PubChem BioAssay (NCATS)
# Records with an inconclusive call do not appear. Active and inactive are the calls of the source. The call rests on the fitted dose curve; in most records, active means well fitted cell-killing curve with a large enough effect; inconclusive means small, poorly fitted or top-dose-only effect, or effect the other way; inactive means flat fitted curve, though single readings scatter.
# Test system: PA-1
# Experiment: Primary qHTS to identify gynecologic anti-cancer compounds using libraries of approved drugs and bioactive compounds (AID 1345084); further: nearly all actives have a fitted effect of over 55% in size
# Conditions: Gynecologic cancer cell panel viability, ATPlite luminescence, 48 h; series mostly up to 57.5 µM; activity change, negative = cytotoxicity: at the top concentration
# Procedure, shortened: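 Cells, 1,000 per well, plated 16 h, then exposed 48 h at 37 C to compounds. Viability by ATPlite luminescence after 15 min at room temperature.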
# On the % scale 0 is the no-effect control and ±100 the full control effect.
row,Structure (SMILES),"activity change, negative = cytotoxicity"
1,O=C(NCCCCN1CCN(c2cccc(Cl)c2Cl)CC1)c1cc2ccccc2s1,4.35% (inactive)
2,C/C=C/[C@@H]1C=C[C@@H]2C[C@H](C)CC[C@H]2[C@]1(C)/C(O)=C1/C(=O)[C@@H](CO)N(C)C1=O,-5.54% [at 38.5 µM] (inactive)
3,CNc1nc(NCc2ccc(NS(C)(=O)=O)cc2Cl)cc(-c2ccccn2)n1,9.88% (inactive)
4,N#CC(CCCN1CCN(/N=C/c2cccnc2)CC1)(c1ccccc1)c1ccccc1,3.62% (inactive)
5,CCc1cc2c(cc1CC)CC(NCC(O)c1ccc(O)c3[nH]c(=O)ccc13)C2 (stereo not drawn),7.46% (inactive)
6,CC(=O)OC1C(OC(=O)c2ccccc2)C2C(=C(C)CCC2(C)C)C23CCC(C)(C2)C(=O)CC13 (stereo not drawn),-27.4% [at 25.3 µM] (inactive)
7,CCCc1cc(C)n(C)c(=O)c1CN(C)C(=O)c1cc(-c2ccc(N3CCN(C(C)C)CC3)nc2)cc2c1cnn2C(C)C,0.103% (inactive)
8,COC(=O)c1cc(Br)cnc1N1CCC(NC2CCCCC2)C(O)C1 (stereo not drawn),-1.57% (inactive)
9,Cc1ccc(C2(C(=O)N3CCC(n4nc(-c5ccccc5)oc4=O)CC3)CC2)cc1,3.49% (inactive)
10,Cc1c(C2=CCN(C(=O)N(C)C(C)C)CC2)nnn1-c1cccnc1F,0.417% (inactive)
11,NC(N)=NC(=O)c1cnn(-c2cccc3ncccc23)c1C1CC1,11.4% (inactive)
12,CC1(C)OC[C@H](NC(=O)Nc2ccc(Br)cc2Br)[C@H](c2ccccc2)O1,5.06% (inactive)
13,O=C(Nc1ccccc1)c1ccc(Nc2nnc(-c3ccc(O)cc3)c3ccccc23)cc1,1.13% (inactive)
14,CCCc1ccc(OCC(=O)N(Cc2nc(-c3cccnc3)no2)C(C)C)cc1,-17.5% (inactive)
15,C/C(=C/C=C\C=C\Cc1cnco1)[C@@H](O)C(C)(C)C(N)=O,-7.8% (inactive)
16,CCC(C)CNCC(=O)N1CCC2SC=CC2C1COc1cccc(C)c1 (stereo not drawn),15.2% (inactive)
17,CC(F)(F)CN1CCOc2c(nn(-c3ccccc3Cl)c2-c2ccc(Cl)cc2)C1=O,2.92% (inactive)

row,Structure (SMILES),"activity change, negative = cytotoxicity"
1,COc1cc(CN(CCN)C(=O)c2cccs2)ccc1OCc1ccccc1,-11% (inactive)
2,O=C1c2ccc(Nc3ccc(F)cc3F)cc2CCc2ccc(OCC(O)CO)cc21 (stereo not drawn),21.9% (inactive)
3,O=S(=O)(c1ccccc1)N(CC(F)(F)F)c1ccc(C(O)(C(F)(F)F)C(F)(F)F)cc1,-2.17% (inactive)
4,CCC(C)CNCC(=O)N1CCc2sccc2C1COc1cccc(C)c1 (stereo not drawn),-11.6% (inactive)
5,COc1cc(C(C)C)c(Oc2cnc(N)nc2N)cc1I,7.93% (inactive)
6,Cc1cc(C)cc(-c2cnc3cc(Cl)c(-c4cccc(O)c4)cc3c2OCCCN)c1,-9% (inactive)
7,CCc1cccc(CC)c1-n1c(C=C(C)C)c(C(=O)N2CCNCC2)cc(-c2nc(-c3ccc(C(F)(F)F)cc3)cs2)c1=O,-0.824% [at 25.3 µM] (inactive)
8,Cc1nc(Nc2ccc(F)cc2)nc(N2CCc3ccccc3C2C)c1C (stereo not drawn),-8.34% (inactive)
9,CCCn1ncc(CN2CCCC(C(=O)c3cccc(OC(C)C)c3)C2)c1C (stereo not drawn),-21.1% (inactive)
10,Cc1ccc(N2CCN(CCC3NC(=O)c4ccccc43)CC2)cc1C (stereo not drawn),6.39% (inactive)
11,COc1ccc(S(=O)(=O)Nc2c(C)cc(C)cc2C)cc1,2.55% (inactive)
12,O=C(NS(=O)(=O)c1ccc(Br)s1)c1ccc(Cl)cc1Cl,20.9% (inactive)
13,CC1(C)CC[C@]2(C(=O)O)CC[C@]3(C)C(=CCC4[C@@]5(C)C[C@@H](O)[C@H](O)[C@@](C)(CO)C5CC[C@]43C)[C@@H]2[C@@H]1O (stereo partly drawn),0.212% [at 25.3 µM] (inactive)
14,CC1(C)CCC(C)(C)c2cc(C#Cc3ccc(C(=O)O)cc3)ccc21,3.72% (inactive)
15,Cc1nc2c(C(F)(F)F)cccc2nc1-c1ccc(-c2cccc(S(C)(=O)=O)c2)cc1,16.3% (inactive)
16,CC(C)C[C@@H](C(=O)N[C@@H](Cc1ccc(OCc2ccccc2)cc1)C(=O)NC(C)(C)C)N(C)Cc1ccc(C(C)(C)C)cc1,23.1% (inactive)
